The values that follow come from PubChem BioAssay (NCI).

Structures are written as SMILES. Several values for one entry are separate records, joined by “and”; a condition that tells them apart may be missing. Equal entries are not always repeated. Compounds without any hit were thinned out: in the full panel of roughly 83,000, 20% have a hit.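 Treatment: one concentration, 48 hours, 96-well format. Scoring: percent growth, with anything below 10 considered active.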 A number with no mark means an inactive call. Activity calls are given as the source filed them.

The test system of the assay is NCI/ADR-RES ovarian. The experiment in a line: NCI-60 one-dose screen, 48 h (100 = growth as untreated, 0 = no growth, -100 = all killed). Conditions: 10 µM unless noted. How it is done: Growth inhibition of the NCI/ADR-RES human […] tumor cell line is measured as a screen for anti-cancer activity. Cells are grown in 96 well plates and exposed to the test compound for 48 hours. Compounds are tested at a single concentration, which is 10^-5 M for most compounds. The reported endpoint is percent growth (GI% or GIPRCNT), where numbers from 0 - 100% represent growth inhibition, and numbers from -100% - 0 represent cell death. For example, a value of 40 represents 60% growth inhibition. A value of 0 means no net growth occurred over the course of the experiment. A value of -40 indicates 40% of cells at the beginning of the experiment died by the end of the experiment. A value of -100 means all cells are dead at the end of the experiment.
NCI-60 Human Tumor Cell Lines Screen was performed using the standard one-dose NCI protocol, which is described in more detail at https://dtp.cancer.gov/discovery_development/nci-60/default.htm.
Compounds with GIPRCNT values below 10 were considered active. Activity score was based on GIPRCNT using the following formula: […]
Score is 0 for GIPRCNT values of 100 or above, 50 for GIPRCNT values of 0, and 100 for GIPRCNT values of -100.
`C#Cc1nc(/C=C/CCCCCCC(=O)NO)cs1`: the growth is 24.9%.
Next, `Cn1cc(-c2cc3ncnc(Nc4ccc(CC(=O)Nc5nc(C(C)(C)C)cs5)cc4)c3s2)cn1`: 101%; `NS(=O)(=O)c1ccc(Nc2nc(Nc3ccccc3)nc(N3N=C(c4ccc(Cl)cc4)CC3c3ccc(Cl)cc3)n2)cc1` (stereo not given): 62.4%; `Cc1ccc(/C=N/Nc2nc(Nc3ccccc3)nc(Nc3ccc(S(N)(=O)=O)cc3)n2)cc1`: 101%.
Next, `NCCNC(=O)c1cccc(COc2ccccc2NC(=O)c2cc(Cl)c(Cl)[nH]2)c1`: 101%.
The result for `Cc1ccc(C(=O)CSc2nc3ccccc3c(=O)n2C)cc1` reads 90%; that for `CC(C)(C)OC(=O)Nc1ccc(-c2cccc(Oc3ccc4nnc(Cl)n4n3)c2)cc1`, 70.8%.
In the case of `COc1cc(-c2nc(-c3ccccc3)[nH]c2-c2ccnc(NCCCNS(=O)(=O)c3ccc(C(F)(F)F)cc3)n2)ccc1Cl`, the growth was 13.8% and 32.4%.
On to `CCCCCCN1C=C/C(=C\C(=O)n2ccc3ccccc32)c2ccccc21`, for which the growth is 84.7%.
Next, `COc1ccc(C2CC(c3cccc(OCCCCOc4cccc(C5=NN(C(C)=O)C(c6ccc(OC)cc6)C5)c4)c3)=NN2C(C)=O)cc1` (stereo not given): 75.7%.
On to `C#CCOc1ccccc1C(OC(=O)c1ccccc1)C(=O)NC(C)(C)C(C)(C)C` (stereo not given), for which the growth was 87%.
Next, `NS(=O)(=O)c1cccc(Nc2nc(SCC(=O)c3ccc(Cl)cc3)nc3c2CCC3)c1`: 96.7%; `C#CCOc1ccc(/C=N/Nc2nc(-c3ccc(OC)cc3)cs2)cc1`: 89.6%; `Brc1ccc2[nH]cc(-c3nn4cc(-c5nccs5)nc4s3)c2c1`: 15.8%.
The result for `O=C(/C=C/c1csc(Br)n1)NO` reads 1.04% (active); that for `CC(C)(C)c1cc(NC(=O)Nc2ccc(-c3cn4c5c(sc4n3)CCc3c[nH]cc3-5)cc2)no1`, 29%.
Next, `CCN(CC)CCOc1ccc(C(=C(C)c2ccc(OC)cc2)c2ccc(OCCN(CC)CC)cc2)cc1`: 25.3%; `Oc1[nH]c2ccc(Cl)cc2c1N=Nc1nc(N=Nc2c(O)[nH]c3ccc(Cl)cc23)nc(N2CCCCC2)n1`: 101%.
`O=C(Nc1ccc(Cl)c(C(F)(F)F)c1)Nc1ccc2oc(=O)ccc2c1`: the growth was 19.6%.
The result for `Cc1ccc2c(n1)C(=O)C(Cl)=C(Nc1ccc(C(C)C)cc1)C2=O` reads 49.9%; that for `COc1ccc2c(c1)C=CC1(O2)Oc2ccc(OC)cc2C=C1C` (stereo not given), 9.17% (active).
The result for `CCOC(=O)c1c(NC(=O)c2cccc(C(F)(F)F)c2)sc2c3c(ccc12)OCN(C)C3` reads -54.3% (active); that for `CC1=C(C)C(=O)C(Nc2cccc(C(=O)OC(C)(C)C)c2)=C(Cl)C1=O`, 97.6%.
Next, `C/C(=N\NC(N)=S)c1nnn(-c2ccc([N+](=O)[O-])cc2)c1C`: 98.8%; `COc1ccc(C2CC(c3cccc(OCCCCOc4cccc(C5=NOC(c6ccc(OC)cc6)C5)c4)c3)=NO2)cc1` (stereo not given): 107%; `CN1CCN(c2ccc(Nc3nc(NCCCNS(=O)(=O)c4ccccc4)c4sccc4n3)cc2)CC1`: 86.4%.
With `C/C(=N/N)c1nnn(-c2ccc(Br)cc2)c1C`, the growth is 104%.
Next, `O=C(O)CC1CCN(c2ccc3nnc(Cl)n3n2)CC1`: 98.6%.
For the compound `COc1ccc(N2CCN(C3=C(Cl)C(=O)c4ncccc4C3=O)CC2)cc1`, the growth is 86.6%.
The result for `Cn1cc(-c2nnc(N)nc2-c2c[nH]c3ccc(F)cc23)c2cc(Br)ccc21` reads 15.2%; that for `N#C/C(=C\c1ccc(-c2ccc(Cl)c(Cl)c2)o1)C(=O)Nc1ncc(Cc2ccc(Cl)cc2)s1`, 32.7%; that for `CC(C)(C)c1cc(NC(=O)Nc2ccc(-c3cn4c5c(sc4n3)CCc3cn(CCCN4CCCCC4)cc3-5)cc2)no1`, -43% (active).
The result for `O=C1C(SCc2ccccc2)=C(Cl)CN1c1ccc(Cl)cc1` reads 105%.
Next, `C#Cc1cc(OC)c(C(=O)Nc2ccc(F)cc2C(=O)Nc2cccc(S(=O)(=O)C(F)(F)F)c2)cn1`: -29.1% (active); `c1ccc(-c2cn3c(-c4c[nH]c5ccccc45)csc3n2)cc1`: 91.8%.
As for `C#CCN(C)CCCOc1ccc(NCc2ccc(/C=C/C(=O)NO)cc2)cc1Cl`, the growth was -8.39% (active).
On to `COc1ccc(C(=O)c2c(N)c(C#N)cn2-c2ccc(Cl)cc2Cl)cc1`, for which the growth was 86.7%.
The result for `C#Cc1nc(/C=C\CCCCCCC(=O)NO)cs1` reads 13.1%; that for `O=C(/C=C/c1cccc(F)c1)c1cccc(OCCCOc2cccc(C(=O)/C=C/c3cccc(F)c3)c2)c1`, 90.1%.
The result for `CNC(=O)Nc1ccc(Nc2cc(-c3ccc(-n4cccn4)cc3)[nH]n2)c(C)c1` reads 99.8%.
